LMNA splice mod: LMNA splicing modulation. HeLa LMNA splicing GFP/RFP minigene ratio, 48 h. Potency, µM (series often up to 46.1 µM), without a hit: at the highest dose ratio change, negative = inhibition, most hits filed as inhibitors. actives 0.01% (n = 200,000). AID 1487; active means well fitted inhibition curve with a large enough effect in the signal ratio, with a control signal flat, not every such curve was filed as active; inconclusive means small, poorly fitted or top-dose-only effect, or effect the other way, or a change in a side signal; the % refers to the signal ratio; further: on the % scale 0 is the no-effect control and ±100 the full control effect
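S3 HeLa stable clones carrying a lamin A-EGFP splicing minigene plus DsRed2 were seeded at 600 cells/well in Opti-MEM with 2% FBS, pin-dosed and incubated 48 h at 37°C. Acumen cytometry (488 nm) gave the GFP/RFP total-intensity ratio.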
HttQ103 aggreg: inhibitors of mutant huntingtin aggregate formation in PC12 cells; Potency, µM (top dose mostly 46.1 µM), for the others: at the highest dose activity change, negative = inhibition, most hits filed as inhibitors; PC12 HttQ103-GFP aggregates, Acumen cytometry, 40 h; actives 1.1% (n = 220,000); active means well fitted curve in the direction sought with a large enough effect; inconclusive means small, poorly fitted or top-dose-only effect, or another doubt; inactive means no such curve, though single readings can be large; an effect the other way counts as inactive or inconclusive; further: on the % scale 0 is the no-effect control and ±100 the full control effect; nearly all actives have a fitted effect of over 60% in size
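PC12 cells with ecdysone-inducible HTT exon1 Q103-GFP, induced by 100 nM tebufenozide, given compounds in a concentration series. GFP aggregates (1–25 um, 6 SD above background) counted in lysates by laser-scanning cytometry, 488 nm excitation.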
HTT ATP protect: cytoprotection in Huntington HTT-Q103 PC12 cell model; Potency, µM (top dose mostly 56.4 µM), inactives show cytoprotection (ATP increase), actives largely listed as activators; PC12 HTT-Q103 induced, cytoprotection, ATP luminescence, 40 h; actives 0.14% (n = 230,000); active means well fitted curve in the direction sought with a large enough effect; inconclusive means small, poorly fitted or top-dose-only effect, or another doubt; inactive means no such curve, though single readings can be large; an effect the other way counts as inactive or inconclusive; further: % of control where 0% means no effect; nearly all actives have a fitted effect of over 45% in size
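Readout: ATPlite luminescence (ATP level). Model: stable PC12, inducible Htt exon1 Q103-GFP. Inducer: tebufenozide, 100 nM final. Compounds: dose series. No G418 in medium.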
ALDH1A1 block: blocks purified human ALDH1A1 activity; AID 1030; Purified ALDH1A1, NADH fluorescence, propionaldehyde substrate; P00352; actives 7.3% (n = 220,000); Potency, µM (titrated, usually from 75.3 µM), for inactives: top-dose activity, negative = inhibition, most hits filed as inhibitors;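 further: plate controls were no enzyme wells and a reference inhibitor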
Target sequence (P00352 whole entry, looked up): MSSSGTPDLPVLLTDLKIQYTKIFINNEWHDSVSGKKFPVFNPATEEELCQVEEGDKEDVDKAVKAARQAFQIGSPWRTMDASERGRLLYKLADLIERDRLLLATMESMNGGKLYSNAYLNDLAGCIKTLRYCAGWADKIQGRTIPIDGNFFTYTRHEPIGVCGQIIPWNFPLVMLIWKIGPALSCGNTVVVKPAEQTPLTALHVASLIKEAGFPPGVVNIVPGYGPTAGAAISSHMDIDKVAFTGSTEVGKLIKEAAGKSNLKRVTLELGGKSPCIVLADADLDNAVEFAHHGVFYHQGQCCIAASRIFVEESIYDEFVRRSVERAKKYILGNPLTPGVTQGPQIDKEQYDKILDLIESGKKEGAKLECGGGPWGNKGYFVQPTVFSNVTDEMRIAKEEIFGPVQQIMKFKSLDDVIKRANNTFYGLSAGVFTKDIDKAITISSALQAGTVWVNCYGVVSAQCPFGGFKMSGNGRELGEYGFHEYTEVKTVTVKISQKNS
HPGD inh: inhibitors of human 15-hydroxyprostaglandin dehydrogenase (HPGD). AID 894. purified HPGD, NADH fluorescence kinetic, PGE2 substrate. P15428. actives 4.3% (n = 150,000). Potency, µM, for inactives: top-dose activity change, negative = inhibition, actives largely listed as inhibitors; further: on the % scale 0 is the no-effect control and ±100 the full control effect
Target sequence (P15428 whole entry, looked up): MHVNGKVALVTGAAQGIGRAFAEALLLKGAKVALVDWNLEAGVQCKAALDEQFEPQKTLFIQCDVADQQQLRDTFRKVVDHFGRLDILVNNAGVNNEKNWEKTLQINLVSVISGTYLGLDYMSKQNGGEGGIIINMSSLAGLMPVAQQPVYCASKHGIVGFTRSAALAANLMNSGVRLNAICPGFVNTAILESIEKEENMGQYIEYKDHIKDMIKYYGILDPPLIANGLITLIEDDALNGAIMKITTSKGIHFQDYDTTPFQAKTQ
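20 nM HPGD preincubated 15 min at room temperature with compound in 50 mM Tris-HCl pH 8, 0.01% Tween 20. Started with 1 mM NAD+ and 30 uM prostaglandin E2; NADH fluorescence (360/450 nm) read 5 times over 30-s intervals, last minus first.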
JMJD2E inh: blocks human JMJD2E demethylase activity | B2RXH2 | actives 1.6% (n = 230,000) | Potency, µM (highest dose often 57.1 µM), for the others: top-dose activity change, negative = inhibition, hits mostly inhibitors | JMJD2E catalytic domain, FDH-coupled NADH fluorescence (FDH is formaldehyde dehydrogenase);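 further: 0% = wells with enzyme and -100% = buffer wells without enzyme; nearly all actives have a fitted effect of over 50% in size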
Numbers without * were called inactive; ? = inconclusive; · = no result given; [ ] = another dose, or the depositor's remark. The list is not random: actives were taken first. Their share in the collection is about 9.2%. Unless noted, the call rests on the fitted dose curve; in most records, active means well fitted inhibition curve with a large enough effect (not every such curve was filed as active); inconclusive means small, poorly fitted or top-dose-only effect, or another doubt; inactive means no such curve, though single readings can be large or run the other way. Potency means the concentration at half of the fitted maximal effect.

SMILES	LMNA splice mod	HttQ103 aggreg	HTT ATP protect	ALDH1A1 block	HPGD inh	JMJD2E inh
CCOC(=O)CSc1nc2c(sc(=S)n2-c2ccccc2)c(=O)[nH]1	5.3%	-4.2%	·	9.5%	20µM*	-5.7%
COCc1c(C(=O)OC/C(O)=C(\C#N)c2nc3ccccc3[nH]2)oc2ccccc12	?	23.4%	-48.0%	5.5%	·	-1.1%
CCC12CN3CC(CC)(CN(C1)C3c1c[nH]c3ccccc13)C2=O (stereo unspecified)	-11.9%[46 µM]	·	·	·	·	·
COC1CCCCC1NS(=O)(=O)c1ccccc1 (stereo unspecified)	-7.0%	-2.0%	4.7%[10 µM]	?	-1.8%	2.4%
O=C(CN1CCOCC1)Nc1ccc(OCc2ccccc2)cc1	21.1%	-7.2%	-14.9%[10 µM]	12.6µM*	-15.0%	-0.4%
C[C@H](Cn1cnc2c(N)ncnc21)OCP(=O)(O)O	·	-2.0%	-0.7%	·	·	·
CCOC(=O)c1cnc(-n2nc(C)cc2C)nc1NNc1nc(-c2ccccc2)cc(-c2ccccc2)n1	?	10µM*	32.4%[10 µM]	3.3%	-10.2%	-9.3%
COc1ccc(C(=O)N2CCC[C@@]3(CCN(c4ccccn4)C3)C2)cc1	·	·	27.0%	1.9%	-16.8%	·
CCC1=NNc2cccc3c(OC)ccc1c23	8.4%	-0.1%[9.22 µM]	-2.3%	?	14.1µM*	5.01µM*
Cc1ccc2nc(CN3CCN(S(=O)(=O)c4ccc(C(C)C)cc4)CC3)oc2c1	-10.1%[46 µM]	·	·	·	·	·
CC(C)=NOC[C@@H](O)[C@@H]1O[C@@H]2OC(C)(C)O[C@@H]2[C@H]1O	·	·	23.4%[10 µM]	9.0%[13.5 µM]	·	·
CCCc1ccc(-c2c(C)sc(N)c2C#N)cc1	-2.4%	-13.9%	-27.5%	20µM*	-25.8%	-15.8%
O=C(O)c1cccc(N2C(=O)c3cccc(Oc4ccc(Cl)cc4)c3C2=O)c1	-3.9%	20.4%	36.6%[10 µM]	10.7%	25.1µM*	11.0%
CC(=O)Nc1ccc(/C(C)=N\NC(=O)c2ccc(-c3ccccc3)cc2)cc1	·	10.2%	-26.6%	22.4µM*	·	0.1%
COc1ccc(/C=C/C(=O)NCC(c2ccc(F)cc2)N2CCOCC2)cc1OC (stereo unspecified)	·	9.7%[9.22 µM]	2.6%[10 µM]	·	·	?
O=C(CCn1cnc2ccccc21)N/N=C/c1ccc(O)cc1	4.8%	10.0%	11.5%[10 µM]	?	?	-11.2%
CS(=O)(=O)Nc1ccc(C(=O)N2CCN(c3ccccc3F)CC2)cc1	-7.6%	18.0%	5.2%	9.8%	-15.8%	1.8%
Cn1c(-c2ccc(C(C)(C)C)cc2)n[nH]c1=S	1.8%	-16.6%	-0.5%[10 µM]	31.6µM*	?	?
Cc1cc(/C=N/Nc2ccc([N+](=O)[O-])cn2)c(C)n1-c1ccccc1	-8.7%	?	18.4%	?	-6.6%	6.2%
CC(=O)COc1cc(C)cc2oc(=O)cc(-c3ccccc3)c12	7.1%[46 µM]	-4.9%[9.22 µM]	-31.7%[1.9 µM]	2.24µM*	·	-1.8%
Cc1noc(-c2ccc(-c3noc(-c4ccc(Cl)cc4)n3)cc2)n1	-6.5%[46 µM]	·	·	·	·	·
O=C(c1ccc(COc2ccc(F)cc2)o1)n1cccn1	2.0%	1.4%	35.8%	-2.1%	-11.4%	2.9%
O=C(CSc1nnnn1C1CCCCC1)NNC(=O)c1ccco1	·	-2.8%[9.22 µM]	-0.8%[10 µM]	4.74µM*	·	-3.7%
CC(=O)NNC(=O)c1[nH]c2ccc(Cl)cc2c1-c1ccccc1	·	1.6%[9.22 µM]	-7.9%[10 µM]	·	·	-25.4%
O=C(O)c1ccc(Cc2ccccc2C(=O)O)cc1	·	·	-28.9%[10 µM]	7.1%[13.5 µM]	-6.3%	·
SMILES	LMNA splice mod	HttQ103 aggreg	HTT ATP protect	ALDH1A1 block	HPGD inh	JMJD2E inh
CCN1CCN(C(=O)C2CCN(S(=O)(=O)c3cccc4cccnc34)CC2)CC1	1.2%	10.4%	-12.8%	10.6%	-10.6%	0.8%
C=CCSc1nnc(NC(=O)c2ccc(S(=O)(=O)NCC3CCCO3)cc2)s1 (stereo unspecified)	?	-0.3%	-16.6%	?	17.8µM*	?
COc1ccc2c(c1)O[C@@H](c1cccc(C(F)(F)F)c1)[C@H](OC(=O)NCc1ccc3c(c1)OCO3)C2=O	·	·	?	-8.2%	-5.8%	-5.1%
c1ccc2c(c1)nc(NC1CCCCC1)c1nncn12	-1.6%	-8.4%	-20.1%	10µM*	-19.1%	8.1%
CSCC[C@@H](N)C(=O)O	·	·	-17.7%	-0.2%	·	·
Cc1ccc(/C=C/C(=O)c2ccc(O)cc2)cc1	·	9.4%[9.22 µM]	4.3%[10 µM]	·	·	-2.5%
O=C(CN1C(=O)CCSc2ccccc21)Nc1ccc2c(c1)OCCO2	-2.7%	20.7%	-8.9%	6.8%	-15.3%	4.2%
COc1ccc(C)cc1NC(=O)N1CCN(c2nnc(C)c3c(C)n(-c4ccccc4)nc23)CC1	9.2%[46 µM]	·	·	·	·	·
O=C(CCS(=O)(=O)c1ccc(Cl)cc1)NCCc1c[nH]c2ccccc12	-13.8%[46 µM]	12.4%	-25.9%	28.2µM*	·	-0.1%
CC(C)CCn1cnc2c(oc3nc4c(cc32)CCCC4)c1=O	·	-7.5%[9.22 µM]	-16.7%[10 µM]	3.16µM*	·	-13.4%
O=[N+]([O-])c1ccc(O)c(/C=N/n2cnnc2)c1	-13.5%	4.9%	31.7%[10 µM]	20µM*	-17.6%	-10.6%
CC1(c2nnc(-c3ccncc3)o2)CC(c2ccc([N+](=O)[O-])cc2)=NO1 (stereo unspecified)	·	-2.4%[9.22 µM]	?	·	·	2.4%
[O-][n+]1ccccc1SSc1cccc[n+]1[O-]	?	5.01µM*	-98.4%	·	·	·
Oc1ccc(/C=N/Nc2cc(N3CCCC3)nc(N3CCCC3)n2)cc1O	?	-27.9%	9.7%[10 µM]	-3.7%	-9.3%	14.1µM*
CCCNC(=O)CNC(=S)N(Cc1ccccc1F)C1CCCCC1	0.6%[46 µM]	-32.9%	3.5%[10 µM]	10µM*	·	6.6%
Cc1cc(/C=C2\NC(=O)NC2=O)c(C)n1-c1ccc(N2CCOCC2)cc1	·	2.2%[9.22 µM]	2.9%[10 µM]	25.1µM*	·	15.8µM*
O=C(NNc1ccccc1Br)C(=O)n1ccc2ccccc21	3.6%	2.1%	3.55µM*	4.2%	-26.5%	3.6%
O=C(O)C(Cc1ccccc1)N1CCS(=O)(=O)CC1 (stereo unspecified)	?	4.9%	2µM*	2.0%	·	13.3%
CC(=O)N1CCN(c2ccc([N+](=O)[O-])cc2)CC1	0.8%[46 µM]	-10.4%[9.22 µM]	-6.2%[10 µM]	0.9%	·	2.3%
O=C(N/N=C/c1cccn1-c1ccc([N+](=O)[O-])cc1)c1cccnc1	·	-25.8%[9.22 µM]	-29.3%[10 µM]	·	·	-14.3%
CSc1nc2c(c(=O)[nH]c(=O)n2C)n1C/C=C(\C)Cl	-3.3%	13.3%	-10.4%[0.074 µM]	25.1µM*	?	5.3%
O=C1NC(=O)C(c2ccccc2)(c2ccccc2)N1	?	-10.1%	?	2.5%	-2.8%	4.1%
